Compound activity: PubChem BioAssay, National Center for Advancing Translational Sciences (NCATS)
In the library only some 1.7% were active in any assay of this set; here they are far more common.
KCNH2 WT inh = blocks the wildtype human KCNH2 potassium channel; U2OS, BacMam KCNH2, thallium flux FluxOr; stronger effect = lower value; activity change, % at 1.84 µM; hit rate 0.37% among 340,000;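 active = maximum activity change below -70%; inconclusive = maximum activity change between -70% and -50%; inactive = maximum activity change above -50%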
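U2OS cells transduced with wild-type KCNH2 virus are loaded with FluxOr dye for 45 min, and thallium flux is measured in kinetic reads before and after stimulation buffer. Rate constants are normalized to DMSO controls.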
KCNH2 3.1 inh = KCNH2 3.1 (human) potassium channel inhibition; U2OS KCNH2 3.1, thallium flux FluxOr; stronger effect = lower value; activity change, % (tested at about 1.8 µM); hit rate 0.95% among 340,000; AID 720553;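 active = maximum activity change below -70%; inconclusive = maximum activity change from -70% to -50%; inactive = maximum activity change above -50%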;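 also: thallium influx rate constant from kinetic fluorescence after stimulation buffer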
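Steps: virus added to U2OS suspension (4 h, RT, dark); medium with 10% FBS added, cells plated, 37 C overnight; FluxOr/Red40 loading buffer 45 min RT; stimulation buffer, 2 min kinetic read; rate constant normalized.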
USP1 inh = inhibitors of human USP1/UAF1 deubiquitinase. AID 743255. Potency, µM (titrated, usually from 57.1 µM), for the others: top-dose activity change, negative = inhibition, most hits filed as inhibitors. O94782. recombinant USP1/UAF1, Ub-Rhodamine cleavage fluorescence. hit rate 0.23% among 390,000; active = well fitted inhibition curve with a large enough effect; inconclusive = small, poorly fitted or top-dose-only effect; inactive = no such curve, though single readings can be large or run the other way; also: potency is read from the fitted curve at half-maximal effect; nearly all actives have a fitted effect of over 60% in size
Target sequence (O94782 whole entry, looked up): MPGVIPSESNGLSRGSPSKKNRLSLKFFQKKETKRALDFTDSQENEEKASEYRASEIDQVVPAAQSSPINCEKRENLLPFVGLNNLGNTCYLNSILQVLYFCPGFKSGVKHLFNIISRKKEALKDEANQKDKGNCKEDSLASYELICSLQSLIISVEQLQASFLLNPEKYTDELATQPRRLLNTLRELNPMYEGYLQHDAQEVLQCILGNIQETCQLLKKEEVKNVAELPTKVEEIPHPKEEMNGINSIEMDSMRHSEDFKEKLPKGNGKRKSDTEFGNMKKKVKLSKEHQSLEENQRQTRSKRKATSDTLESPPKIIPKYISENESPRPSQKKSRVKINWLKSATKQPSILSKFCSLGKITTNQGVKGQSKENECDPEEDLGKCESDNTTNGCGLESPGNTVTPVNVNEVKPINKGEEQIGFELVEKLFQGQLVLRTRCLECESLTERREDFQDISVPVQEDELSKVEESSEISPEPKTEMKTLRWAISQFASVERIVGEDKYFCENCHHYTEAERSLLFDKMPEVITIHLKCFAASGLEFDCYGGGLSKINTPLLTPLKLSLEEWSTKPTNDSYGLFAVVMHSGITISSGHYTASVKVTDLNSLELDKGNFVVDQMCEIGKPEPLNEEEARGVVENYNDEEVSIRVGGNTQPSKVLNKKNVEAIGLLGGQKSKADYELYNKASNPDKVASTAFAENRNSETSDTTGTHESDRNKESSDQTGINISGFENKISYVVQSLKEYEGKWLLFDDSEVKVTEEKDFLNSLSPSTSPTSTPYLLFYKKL
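USP1/UAF1 complex (1 nM) preincubated 15 min at room temperature with compound, then Ub-Rho substrate (150 nM final) added. Kinetic fluorescence at 480/540 nm over 6 reads at 60 s intervals; 50 mM HEPES pH 7.8, 0.5 mM EDTA, 0.1 mg/ml BSA, 1 mM TCEP, 0.01% Tween-20.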
Coupling enz = coupling enzyme interference in Giardia aldolase counter-screen; coupling enzyme system counterscreen, AmpLite Red fluorescence; activity change, negative = inhibition, % at 58.2 µM, hits read low; hit rate 0.67% among 290,000; AID 2472; in the data active = activity change below about -30%
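Fluorescence at 525 nm excitation and 598 nm emission measured inhibition of the coupled detection system without aldolase. Compounds (at 57.5 uM final) were preincubated 10 min at room temperature with coupling enzyme reagent before a 20 min substrate/AmpLite Red step.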
Giardia killer = Giardia lamblia killing | Giardia lamblia trophozoite viability | AID 540267 | activity change, % at 7.66 µM, hits read low | hit rate 0.15% among 340,000; in the data active = activity change below about -80%; inconclusive = between about -30% and that limit;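 also: parasites exposed to compound for two days anaerobically before the ATP read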
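ATP-content bioluminescence gauges trophozoite survival. Cells (100/well) receive compound and incubate anaerobically for 48 hrs at 37 deg C; detection reagent follows for 15-30 min at room temperature.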
* = called active by the depositor; i = inactive; ? = inconclusive; · = not tested or not shown; ! = repeats disagree. % is scaled to controls: 0 for no effect and ±100 for the full control effect.

SMILES	KCNH2 WT inh	KCNH2 3.1 inh	USP1 inh	Coupling enz	Giardia killer
O=C(NCCc1ccccc1)C(c1ccccc1F)N(C(=O)c1csnn1)C1CC1 (configuration not stated)	13	-86*	-19%	0	13
CC(Oc1cccc(Br)c1)C(=O)NNC(=O)c1ccccn1 (configuration not stated)	-6	6	-9%	·	-15
Cc1cc2oc(=O)cc(CN3CCN(C/C=C/c4ccccc4)CC3)c2cc1O	·	·	·	-9	·
Cc1ccc(C)c(CSc2nc3ncccc3[nH]2)c1	·	·	-9%	·	·
CCOC(=O)c1c(NC(=O)/C=C/C(=O)O)sc(C)c1-c1ccc(C(C)(C)C)cc1	2	-10	32µM*	14	-8
CCN(CC)C(=O)C1=C(C)N(CCCOC)C(=O)C(CC(=O)NC(c2ccccc2)c2ccccc2)C1 (configuration not stated)	2	4	-7%	·	·
CC(=O)N1CCN(C(=O)C(Cc2ccccc2)NC(=O)c2ccccc2)CC1 (configuration not stated)	8	-5	-20%	·	-9
CC1=C(CC(=O)c2ccccc2)C(=O)c2ccccc2C1=O	18	11	-23%	-36*	-11
Cc1nnc(N/N=C/c2ccccc2F)n1N	-19	2	-20%	2	5
C/C(=C\C(=S)Nc1ccccc1)Nc1ccc2ccccc2c1	1	-28	-12%	-37*	2
O=C(NC(CC(=O)N1CCN(c2ccc([N+](=O)[O-])cc2)CC1)c1ccccc1)c1ccccc1Cl (configuration not stated)	-117*	-107*	-11%	2	3
CCOc1cccc2cc(-c3nc(-c4ccc(Cl)cc4)c(C)s3)c(=O)oc12	·	·	-7%	·	·
Cc1ccc(-c2ccccc2NC(=O)CS(=O)CC(=O)Nc2ccc(C)c(Cl)c2)o1 (configuration not stated)	-11	5	?	2	?
O=C(Cn1ccn(-c2ccc(F)cc2)c(=O)c1=O)Nc1ccccc1C(F)(F)F	·	·	-6%	·	·
COc1ccc(-c2csc3nc(C)nc(N4CCN(C(C)=O)CC4)c23)cc1OC	14	1	-10%	8	-22
Cc1ccc(-c2[nH][nH]c(=O)c(=O)c2N=Nc2ccccc2)cc1	6	14	-18%	-1	-92*
Cc1ccc(C)n1-c1nnc(N2CCCC(C(=O)Nc3ccccc3Br)C2)s1 (configuration not stated)	·	·	-20%	·	·
CSCC[C@H](N)C(=O)N[C@@H](CCCN=C(N)N)C(=O)N[C@@H](Cc1ccccc1)C(=O)N[C@@H](Cc1ccccc1)C(=O)N[C@H](C(=O)O)C(C)C	·	·	·	5	·
CCN(CC)C(=O)c1c(NC(=O)c2cccc(C)c2)sc2c1CCC(C)C2 (configuration not stated)	·	·	-18%	·	·
OC(CN1CCN(c2ncc(C(F)(F)F)cc2Cl)CC1)c1ccccc1 (configuration not stated)	-4	?	-11%	-2	-27
C=CCCn1c(Cl)c(C#N)sc1=O	·	·	·	-2	57
Cc1cccc(-c2nnc(C(C)Nc3cccc(C(=O)NC4CC4)c3)o2)c1 (configuration not stated)	7	-73*	-19%	·	·
Cc1nnc(SCc2cc(=O)n3c(C)cccc3n2)s1	·	·	3%	·	·
CCOc1cc(CNCc2ccccc2)ccc1OCc1ccc(Cl)cc1	36	-3	-18%	-1	23
CCOc1ccccc1-c1c2cc(O)c(=O)cc-2oc2cc(O)c(O)cc12	-14	0	?	-62*	-10
SMILES	KCNH2 WT inh	KCNH2 3.1 inh	USP1 inh	Coupling enz	Giardia killer
CCOC(=O)c1c(NC(=O)CSc2nnnn2-c2ccccc2)sc2c1CC(C)(C)NC2(C)C	10	-41	-12%	-1	6
CN(C)S(=O)(=O)c1ccc2c(c1)/C(=C/c1cc3c([nH]1)CCCC3)C(=O)N2	0	-7	32µM*	·	14
O=C(c1ccc(-c2ccccc2)cc1)N1CCN(c2ncccn2)CC1	-3	14	0%	-75*	1
N#CC1=C(N)OC2=C(CC/C2=C\c2ccccc2)C1c1ccccc1 (configuration not stated)	-73*	-46	?	5	4
OCCC1CN(CC#Cc2ccccc2)CCN1C1CCCC1 (configuration not stated)	12	8	-10%	-2	4
Cc1cccc(NC(=O)CSc2nc(-c3cccc(C)c3)nc3c2Cc2c(CO)cnc(C)c2O3)c1	·	·	-1%	·	·
Cc1ccc(CN2CCCn3nc(C(=O)NCCC(C)C)cc3C2=O)cc1	·	·	-7%	·	·
COc1cccc(CNC(=O)c2ccc3oc(=O)n(Cc4ccccc4)c3c2)c1	·	·	-19%	·	·
O=C(C1=C(O)C(=O)N(CCc2ccccc2)C1c1cccnc1)c1ccco1 (configuration not stated)	-3	1	-17%	9	10
COc1ccccc1CN1CCC(n2nccc2NC(=O)c2ccccc2Cl)CC1	0	-49	-23%	0	26
COc1ccc(N(CC(=O)N2CCN(Cc3ccc4c(c3)OCO4)CC2)S(=O)(=O)c2ccc(F)cc2)cc1	-44	-86*	-6%	1	-13
COc1ccc(C(=O)C2CCCN(Cc3cccn3-c3ccccn3)C2)cc1F (configuration not stated)	-96*	-93*	-21%	7	17
COc1cccc(-n2c(N)c(C#N)c3ccc([N+](=O)[O-])cc3c2=O)c1	·	·	·	0	·
CC(CCc1ccccc1)NC(=O)C(=O)NCCO (configuration not stated)	8	-78*	-8%	2	-2
COc1cccc(SCc2noc(C(=O)NCCCN3CCOCC3)c2C(=O)NCCCN2CCOCC2)c1	0	-98*	-25%	·	-2
COc1ccccc1/C=N/NC(=O)CC(=O)NCc1ccccc1	17	10	-21%	-54*	8
Cc1ccc(CNC(=O)C2CCCN(c3ncnc4onc(-c5ccc(F)cc5)c34)C2)cc1 (configuration not stated)	·	·	-25%	·	·
CCCC[n+]1ccn(C2=C([O-])c3ccccc3C(=O)/C2=N\S(=O)(=O)c2ccc(Cl)cc2)c1	-9	1	?	-45*	-2
O=C(c1cc(-c2cccc(Cl)c2)on1)N1CCCC1	-7	-131*	-23%	-4	-10
C=CCc1ccc(OCC(O)CN2CCN(Cc3ccc(Cl)cc3)CC2)c(OC)c1 (configuration not stated)	-50	-83*	-24%	2	-1
CCOC(=O)c1sc(N)c(C(N)=O)c1C	-5	0	-24%	-33*	36
CSc1ccc(NC(=O)NCCCN2CCC(Cc3ccccc3)CC2)cc1	-48	-106*	-14%	1	24
CCC1CN(C(=O)Nc2ccccc2C(F)(F)F)c2ccccc2O1 (configuration not stated)	·	·	-2%	·	·
CCCCN(C)C(=S)Nc1ccc2nc(N3CCN(CC)CC3)cc(C)c2c1	9	-1	-1%	-5	16
Fc1ccc(-c2cc(-c3nc(-c4cccc(Cl)c4)no3)[nH]n2)cc1	·	·	5%	·	·
CC(C)Cn1c2c(c(O)c(C(=O)Nc3ncccc3O)c1=O)CCCC2	29	1	-20%	-37*	-5
CCOC(=O)C1(Cc2cccc(OC)c2)CCN(Cc2cc(OC)ccc2OC)CC1	20	?	-25%	1	4
